Screening data: PubChem, National Center for Advancing Translational Sciences (NCATS)
Sampled rows, rich in hits. Any-hit rate of the full collection: about 19%.
IL1B secr inh: inhibitors of inflammasome signaling (IL-1 beta secretion) | THP-1 LPS/ATP IL-1B secretion, AlphaLISA, 16 h; active compounds read low | activity change, % at 57.5 µM | 360,000 compounds, 4.7% hits; in the data active = activity change below about -50%; inconclusive = mostly about -30% to -49%
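THP-1 cells pretreated 1 hr with compounds (up to 57.5 uM final), then stimulated with LPS (250 ng/mL final) plus ATP (1.25 mM final); secreted IL-1B measured by AlphaLISA after 16 hr, decreased signal indicating inhibition.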
TDP1 cell noCPT: qHTS for Inhibitors of human tyrosyl-DNA phosphodiesterase 1 (TDP1): qHTS in cells in absence of CPT; DT40 Tdp1-/- hTDP1 cells, no CPT, ATP luminescence, 48 h; AID 686978, 2013; 420,000 compounds, 15% hits; Potency, µM (highest dose often 46.2 µM), without a hit: top-dose activity change, negative = growth inhibition, actives largely listed as inhibitors; note: potency is the fitted concentration of half-maximal effect; nearly all actives have a fitted effect of over 55% in size
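No-CPT arm: Tdp1-/-;hTDP1 DT40 cells (400/well) plus compounds, incubated ≥48 hr at 37 °C. Readout CellTiter-Glo luminescence.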
HT1080NT lethal: kills 2HG-producing HT-1080-NT fibrosarcoma cells; Potency, µM (doses to about 46.1 µM), inactives show at the top dose activity, negative = less viability, actives largely listed as cytotoxic; 360,000 compounds, 1.6% hits; HT-1080-NT fibrosarcoma viability, CellTiter-Glo ATP luminescence, 48 h;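 note: NT is the 2HG producing partner of a matched IDH1 knockdown line; potency is the fitted concentration of half-maximal effect; 0% = DMSO-treated cells and -100% = media-only wells without cells; nearly all actives have a fitted effect of over 55% in size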
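Compounds were tested in concentration-response format on HT-1080-NT cells for 48 hours at 37 degrees C. Cell viability came from CellTiter-Glo luminescence; curves were classified by r2, response magnitude and activity.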
HT1080 IDH1KD tx: toxicity to HT-1080 IDH1 knockdown cells (counter line); HT-1080 IDH1 knockdown viability, ATP luminescence, 48 h; Potency, µM (highest dose often 46.1 µM), for inactives: at the highest dose activity, negative = toxicity, usual class: cytotoxic; 360,000 compounds, 2% hits; AID 686971;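 note: potency is the fitted concentration of half-maximal effect; 0% = DMSO wells and -100% = cell-free medium wells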
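HT-1080-IDH1KD cells (IDH1 knocked down), 750/well in RPMI with 5% FBS, treated with compound 48 h at 37 degrees C. Viability by CellTiter-Glo luminescence, normalised to DMSO and no-cell wells; concentration-response curves classed.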
DT40 TDP1 CPT: DT40-hTDP1 cell growth loss with CPT. chicken DT40 Tdp1-/-;hTDP1 cells + 20 nM CPT, ATP luminescence, 48 h. Potency, µM (titrated, usually from 46.2 µM), inactives show top-dose activity change, negative = growth inhibition, most hits filed as inhibitors. 420,000 compounds, 12% hits. AID 686979; note: potency is the fitted concentration of half-maximal effect; nearly all actives have a fitted effect of over 55% in size
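Chicken DT40 Tdp1-/- cells complemented with human TDP1, 400 cells/well, exposed to compounds plus 20 nM camptothecin for at least 48 h at 37 C; viability read as ATP content by CellTiter-Glo luminescence.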
* marks the source's active call; other numbers are inactive results; [ ] = another dose, or the depositor's remark. Unless noted, calls come from the whole dose curve; as a rule, active = well fitted curve in the direction sought with a large enough effect; inconclusive = small, poorly fitted or top-dose-only effect, or another doubt; inactive = no such curve, though single readings can be large; an effect the other way counts as inactive or inconclusive. Unless noted, % is set by controls: 0 for no effect and ±100 for the full control effect.

`COc1ccccc1OCc1cc(C(=O)NCc2ccc(N3CCCC3=O)cc2)no1` gave IL1B secr inh -11, TDP1 cell noCPT -7%, HT1080NT lethal -2%, HT1080 IDH1KD tx 1% and DT40 TDP1 CPT -13%.
For CC(=O)C1=C(O)CCCC1=NCc1nc2ccccc2[nH]1 the results were IL1B secr inh -9, TDP1 cell noCPT inconclusive, HT1080NT lethal -1%, HT1080 IDH1KD tx -2% and DT40 TDP1 CPT 2%.
CCOc1ccc(C(=O)Nc2ccc3c(c2)OCCO3)cc1[N+](=O)[O-] was read as IL1B secr inh -58*, TDP1 cell noCPT -14%, HT1080NT lethal 11%, HT1080 IDH1KD tx 4% and DT40 TDP1 CPT 17%.
`CC(C)(C)OC(=O)N1CCC(c2c(C(=O)NCCN3CCCC3)cnn2-c2ccc(Cl)cc2)CC1` gave TDP1 cell noCPT 23µM* and DT40 TDP1 CPT inconclusive.
For O=C(NCC1CCCO1)c1ccc2c(=O)n(CC3CCCO3)c(SCC(=O)N3CCCC3)nc2c1 (configuration not stated) the results were IL1B secr inh 16, TDP1 cell noCPT 0.23µM*, HT1080NT lethal 0%, HT1080 IDH1KD tx 6% and DT40 TDP1 CPT -7%.
For CC#CCOC(=O)c1c(C)nc2sc3c(c2c1N)CC[C@@H](O)C3 the results were TDP1 cell noCPT 11µM* and DT40 TDP1 CPT -59%.
CCCN(CCC)CCc1cccc2c1CC(=O)N2 was read as TDP1 cell noCPT -16% and DT40 TDP1 CPT -6%.
`O=[N+]([O-])c1ccc(SCCc2ccccn2)cc1` gave IL1B secr inh -7, TDP1 cell noCPT -29%, HT1080NT lethal 0%, HT1080 IDH1KD tx -19% and DT40 TDP1 CPT -15%.
Screening N#C/C(=C/c1cn(-c2ccccc2)nc1-c1cccc(S(=O)(=O)N2CCOCC2)c1)C(=O)NCc1ccco1 returned IL1B secr inh 9, TDP1 cell noCPT inconclusive, HT1080NT lethal 5%, HT1080 IDH1KD tx 9% and DT40 TDP1 CPT -29%.
For CSc1nc2ccc(NS(=O)(=O)c3ccc4c(c3)OCCO4)cc2s1 the results were IL1B secr inh 34, TDP1 cell noCPT 23µM*, HT1080NT lethal -3%, HT1080 IDH1KD tx -10% and DT40 TDP1 CPT inconclusive.
`O=C(Nc1ccc(OC(F)F)cc1)c1nc(S(=O)(=O)Cc2ccccc2F)ncc1Cl` gave TDP1 cell noCPT 1µM* and DT40 TDP1 CPT 0.45µM*.
`CCCc1nc2ccccc2c(=O)n1NC(=O)c1c(O)c2ccccc2n(C)c1=O` gave IL1B secr inh 3, TDP1 cell noCPT inconclusive, HT1080NT lethal 0%, HT1080 IDH1KD tx 0% and DT40 TDP1 CPT inconclusive.
`CC(=O)N1N=C(c2cccc(NS(C)(=O)=O)c2)CC1c1cccs1` (configuration not stated) gave IL1B secr inh 52, TDP1 cell noCPT -2%, HT1080NT lethal 4%, HT1080 IDH1KD tx 4% and DT40 TDP1 CPT -6%.
Screening O=C(O)CCN1C(=O)/C(=C/c2cn(-c3ccccc3)nc2-c2cccs2)SC1=S returned IL1B secr inh 16, TDP1 cell noCPT inconclusive, HT1080NT lethal -7%, HT1080 IDH1KD tx -16% and DT40 TDP1 CPT 4.6µM*.
For COc1ccc(C2CC(=O)N(C)c3ccccc3S2)cc1 (configuration not stated) the results were IL1B secr inh 0, TDP1 cell noCPT inconclusive, HT1080NT lethal 1%, HT1080 IDH1KD tx -12% and DT40 TDP1 CPT inconclusive.
CCN(CC)CC(O)CNc1ccnc2c(Cl)ccc(Cl)c12 (configuration not stated) was read as IL1B secr inh -66*, TDP1 cell noCPT -6%, HT1080NT lethal 1%, HT1080 IDH1KD tx -18% and DT40 TDP1 CPT 6%.
Screening COc1ccc(-n2nc(C(=O)NCC(=O)NCCC3=CCCCC3)c3ccccc3c2=O)cc1OC returned IL1B secr inh -19, TDP1 cell noCPT 18µM*, HT1080NT lethal -16%, HT1080 IDH1KD tx -5% and DT40 TDP1 CPT -22%.
Screening CCc1noc(C)c1C(=O)Nc1nc(-c2ccc(OC)cc2OC)cs1 returned IL1B secr inh 12, TDP1 cell noCPT 16µM*, HT1080NT lethal -17%, HT1080 IDH1KD tx -2% and DT40 TDP1 CPT inconclusive.
For Cc1nnc(C)c2c(C)n(C(C)c3ccccc3)c(C)c12 (configuration not stated) the results were IL1B secr inh -12, TDP1 cell noCPT 12µM*, HT1080NT lethal -5%, HT1080 IDH1KD tx inconclusive and DT40 TDP1 CPT 16µM*.
For COc1ccc(C(=O)NCCNc2nc3cc(C)cc(C)c3cc2C#N)cc1 the results were IL1B secr inh -19, TDP1 cell noCPT inconclusive, HT1080NT lethal inconclusive, HT1080 IDH1KD tx inconclusive and DT40 TDP1 CPT inconclusive.
CCCC(=O)OCC(=O)NCc1ccc(Cl)cc1 was read as IL1B secr inh 4, TDP1 cell noCPT 8%, HT1080NT lethal 5%, HT1080 IDH1KD tx 5% and DT40 TDP1 CPT -1%.
Cc1cc(N2CCN(C(c3ccccc3)c3ccccc3)CC2)n2ncnc2n1 was read as IL1B secr inh 23, TDP1 cell noCPT inconclusive, HT1080NT lethal 1%, HT1080 IDH1KD tx -1% and DT40 TDP1 CPT 23µM*.
Screening COc1ccc(C(=O)CC(=O)C(=O)Nc2ccccc2C(F)(F)F)cc1 returned IL1B secr inh 19, TDP1 cell noCPT 6.5µM*, HT1080NT lethal -18%, HT1080 IDH1KD tx inconclusive and DT40 TDP1 CPT 10µM*.
O=C(Oc1ccccc1)N1CCC[C@@]2(CCN(c3ncccn3)C2)C1 was read as TDP1 cell noCPT 0% and DT40 TDP1 CPT 14%.
COCC(=O)Nc1cc(C(=O)N2CCCCC2c2nccn2C)cc2nc(-c3ccccc3)n(C)c12 (configuration not stated) was read as TDP1 cell noCPT -8% and DT40 TDP1 CPT -9%[9.04 µM].
CCC(CC)C(=O)Nc1ccc(-c2cn3cccnc3n2)cc1 was read as IL1B secr inh inconclusive, TDP1 cell noCPT -23%, HT1080NT lethal 14%, HT1080 IDH1KD tx 0% and DT40 TDP1 CPT -4%.
For CCOC(=O)CSCC(=O)N1CCC(Cc2ccccc2)CC1 the results were IL1B secr inh -4, TDP1 cell noCPT -10%, HT1080NT lethal 11%, HT1080 IDH1KD tx 6% and DT40 TDP1 CPT -3%.
For CCOc1ccc(C(C)=O)cc1CN1C(=O)NC(C)(C2CC2)C1=O (configuration not stated) the results were IL1B secr inh 23, TDP1 cell noCPT -21%, HT1080NT lethal 0%, HT1080 IDH1KD tx -2% and DT40 TDP1 CPT 3%.
